Measured values as given in PubChem BioAssay (EPA / NIEHS).
Calls of active or inactive are those of the source. How the source made its calls: active means hit-call score of the fitted dose curve at least 0.9, where 1 is the maximum; inactive means score below 0.9.

Assay: APR_HepG2_MicrotubuleCSK_1hr: Apredica 1-hour HepG2 Assay for Microtubule CSK Stabilty (AID 2282669)
Details: HepG2 microtubule cytoskeleton imaging, actives raise or lower the signal
Method: APR_HepG2_1hr is a cell-based, multiplexed-readout assay that uses HepG2, a human liver cell line, with measurements taken at 1 hour after chemical dosing in a 384-well plate.APR_HepG2_MicrotubuleCSK_1hr is one of 10 assay component(s) measured or calculated from the APR_HepG2_1hr assay. It is designed to make measurements of protein conformation, a form of conformation reporter, as detected with fluorescence intensity signals by HCS Fluorescent Imaging technology.Data from the assay component APR_HepG2_MicrotubuleCSK_1hr was analyzed into 1 assay endpoint. This assay endpoint, APR_HepG2_MicrotubuleCSK_1hr, was analyzed with bidirectional fitting relative to DMSO as the negative control and baseline of activity. Using a type of conformation reporter, measures of protein for gain or loss-of-signal activity can be used to understand the signaling at the cellular-level. Furthermore, this assay endpoint can be referred to as a primary readout, because this assay has produced multiple assay endpoints where this one serves a signaling function. To generalize the intended target to other relatable targets, this assay endpoint is annotated to the cell morphology intended target family, where the subfamily is cell conformation.
Cells were treated with dimethyl sulfoxide (DMSO) as a solvent control at a final concentration of 0.5% v/v or with compounds in DMSO with a resulting final DMSO concentration of 0.5% v/v. Compound treatment was done at concentrations of 0.39, 0.78, 1.56, 3.12, 6.24, 12.5, 25, 50, 100, and 200 uM in duplicate on each plate. Cells were treated with compounds for 1, 24, or 72 hr. Carbonyl […] m-chloro-phenylhydrazone (CCCP) and taxol were used as positive controls for mitochondrial function and cytoskeletal stability, respectively; DMSO served as the negative control for this experiment. Cells were fixed by the direct addition of 50 uL formaldehyde in Hank's Balanced Salt Solution (HBSS) to a final concentration of 3.7%. After incubation in the fixation medium for 30 min at room temperature (293-298 K), cells were rinsed twice with HBSS and treated with cell permeabilization buffer (16 uL of 0.5% Triton X-100) for 10 min at room temperature (293-298 K) before labeling. For mitochondrial membrane potential and mitochondrial measurements, pre-fixed cells were incubated with 50 uL of MitoTracker Red CMXRos (Invitrogen) at a concentration of 250 nM for 30 min before fixation. In the remaining cases, post-fixed cells were labeled by incubation with a multiplexed mixture of primary antibodies in HBSS for 60 min at room temperature (293-298 K) to detect immunoreactivity of c-Jun (1:500), phospho-histone H3 (1:100), phospho-histone H2A.x (1:200), p53 (1:400), alpha-tubulin (1:200) and Hoechst 33342 (2 ug/mL). Cells were labeled for multiplexed imaging on two separate plates: a) Hoechst 33342, MitoTracker Red, phospho-histone H3, and alpha-tubulin, and b) Hoechst 33342, phospho-histone H2A.x, and c-Jun. A final rinse with HBSS (50 uL) was performed before analysis. The primary and secondary antibodies for the proteins were phospho-histone H3 (rabbit anti-phospho-histone H3 and FITC-donkey anti-rabbit IgG), phospho-histone H2A.x (mouse anti-phospho-histone H2A.x and FITC-donkey anti-mouse IgG), c-Jun (rabbit anti-phospho-c-Jun and Cy3-donkey anti-rabbit IgG), p53 (sheep anti-p53 and Cy5-donkey anti-sheep IgG), alpha-tubulin (mouse anti-alpha-tubulin and Cy5-donkey anti-mouse IgG). These antibodies are available as the CellCiphr HepG2 assay kit (Millipore).Digital images of each well were captured using a Cellomics ArrayScan VTI (Thermo Scientific Cellomics) (0.8 NA objective, 0.63x optical coupler, and XF-93 filter set) at 20x magnification. The images were acquired using the autofocus feature of the ArrayScan instrument, which entails the following steps. First, the camera focuses on channel 1 (Hoechst 33342), where nuclei are identified. Second, a Z offset of 1 um is used for capturing mitochondria (MitoTracker Red). […]
In the case of `CC(C)C1(C)N=C(c2ncccc2C(=O)O)NC1=O` (stereo not given), the outcome is reported as “inactive”. With `CCOP(=S)(OCC)Oc1nc(Cl)n(C(C)C)n1` the outcome was “inactive”. In the case of `C=C(C)CN(CC)c1c([N+](=O)[O-])cc(C(F)(F)F)cc1[N+](=O)[O-]`, the outcome is reported as “inactive”. With `C=CCOC(=O)C(C)(C)OC(=O)c1cc(-n2c(=O)cc(C(F)(F)F)n(C)c2=O)ccc1Cl` the outcome was “inactive”. For `CCOc1nc(F)cc2nc(S(=O)(=O)Nc3c(Cl)cccc3Cl)nn12`, the outcome was “inactive”. With `COCC(=O)N(c1c(C)cccc1C)C(C)C(=O)OC` (stereo not given) the outcome was “inactive”. For `CN=C=S`, the outcome was “inactive”. With `COc1ccc(-c2ccccc2)cc1NNC(=O)OC(C)C` the outcome was “inactive”. For `CCCCC(O)(Cn1cncn1)c1ccc(Cl)cc1Cl` (stereo not given), the outcome was “inactive”. In the case of `O=C(Nc1ccccc1-c1ccc(Cl)cc1)c1cccnc1Cl`, the outcome is reported as “inactive”. For `CCCC(=NOCC)C1=C(O)CC(CC(C)SCC)CC1=O` (stereo not given), the outcome was “inactive”. In the case of `COc1cc(OC)nc(NC(=O)NS(=O)(=O)c2ncccc2OCC(F)(F)F)n1`, the outcome is reported as “inactive”. In the case of `Cc1cnc(C2=NC(C)(C(C)C)C(=O)N2)c(C(=O)O)c1` (stereo not given), the outcome is reported as “inactive”. For `CC(C)N1C(=O)c2ccccc2NS1(=O)=O`, the outcome was “inactive”. In the case of `COCc1cnc(C2=NC(C)(C(C)C)C(=O)N2)c(C(=O)O)c1` (stereo not given), the outcome is reported as “inactive”. In the case of `CC(C)Oc1cccc(NC(=O)c2ccccc2C(F)(F)F)c1`, the outcome is reported as “inactive”. For `N#Cc1c(Cl)cccc1Cl`, the outcome was “inactive”. With `CC(C)N1C(=O)N(c2ccccc2)CSC1=NC(C)(C)C` the outcome was “inactive”. For `OC(c1ccc(Cl)cc1)(c1ccc(Cl)cc1)C(Cl)(Cl)Cl`, the outcome was “inactive”. In the case of `Nc1cnn(-c2ccccc2)c(=O)c1Cl`, the outcome is reported as “inactive”. In the case of `CSC(=O)c1c(C(F)F)nc(C(F)(F)F)c(C(=O)SC)c1CC(C)C`, the outcome is reported as “inactive”. With `CC1(C)C(C(=O)OC(C#N)c2cccc(Oc3ccccc3)c2)C1(C)C` (stereo not given) the outcome was “inactive”. For `CNC(=O)N(C)c1nnc(C(C)(C)C)s1`, the outcome was “inactive”. With `CO/N=C(/C1=NOCCO1)c1ccccc1Oc1ncnc(Oc2ccccc2Cl)c1F` the outcome was “inactive”. In the case of `CCOc1cc(C(C)(C)C)ccc1C1COC(c2c(F)cccc2F)=N1` (stereo not given), the outcome is reported as “inactive”. For `CC1(C)CCC(=Cc2ccc(Cl)cc2)C1(O)Cn1cncn1` (stereo not given), the outcome was “inactive”. With `CCOc1nc(C(Cl)(Cl)Cl)ns1` the outcome was “inactive”. For `Clc1nc(Cl)nc(Nc2ccccc2Cl)n1`, the outcome was “inactive”. In the case of `CCSC(=O)N1CCCCCC1`, the outcome is reported as “inactive”. For `CCNC(=O)NC(=O)C(C#N)=NOC`, the outcome was “inactive”. In the case of `CCNP(=S)(OC)O/C(C)=C/C(=O)OC(C)C` (stereo not given), the outcome is reported as “inactive”. With `Nc1c(Cl)c(Cl)nc(C(=O)O)c1Cl` the outcome was “inactive”. For `COC(=O)NS(=O)(=O)c1ccc(N)cc1`, the outcome was “inactive”. For `Cc1cc(C)nc(Nc2ccccc2)n1`, the outcome was “inactive”. For `CCN(CC)c1nc(C)cc(OP(=S)(OC)OC)n1`, the outcome was “inactive”. In the case of `Nc1c(Cl)c(F)nc(OCC(=O)O)c1Cl`, the outcome is reported as “inactive”. For `CC(C)(C)C(=O)C(Oc1ccc(Cl)cc1)n1cncn1` (stereo not given), the outcome was “inactive”. With `O=C(O)c1c(Cl)ccc2cc(Cl)cnc12` the outcome was “inactive”. For `CCCN(CC)CC1COC2(CCC(C(C)(C)C)CC2)O1` (stereo not given), the outcome was “inactive”. In the case of `CC1(C)C(C=C(Cl)Cl)C1C(=O)OC(C#N)c1cccc(Oc2ccccc2)c1` (stereo not given), the outcome is reported as “inactive”.
